Experimental data published in PubChem BioAssay (NCI).
Compounds without any hit were thinned out: in the full panel of roughly 79,000, 15% have a hit. Active and inactive are the calls of the source. No stated cut-off is given here; in the data, active means growth inhibition above about 70%; inactive means the rest.

How the values were obtained:
[1] = NCI Yeast Anticancer Drug Screen. Data for the rad50 strain (AID 155);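 further: 0% = growth of vehicle-only cultures of the same strain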; details: S. cerevisiae rad50 strain growth inhibition; at 50.0 µM; active compounds read high
In short: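 Growth of the mutant yeast was measured after compound exposure and referenced to vehicle-treated cultures.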

[2] = NCI Yeast Anticancer Drug Screen. Data for the mec2-1 strain (AID 157); details: S. cerevisiae mec2-1 strain, at 50.0 µM, active compounds read high
In short: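 Growth inhibition is read against vehicle-treated controls after compound exposure of the mec2-1 yeast strain, which is defective in DNA damage repair or cell cycle control.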

[3] = NCI Yeast Anticancer Drug Screen. Data for the sgs1 mgt1 strain (AID 161);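 further: 0% = growth of cultures given vehicle only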; details: S. cerevisiae sgs1 mgt1 strain, at 50.0 µM, active compounds read high
In short: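 Growth of a repair-deficient yeast mutant was monitored after compound treatment and expressed as inhibition relative to vehicle-treated cultures.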

[4] = NCI Yeast Anticancer Drug Screen. Data for the cln2 rad14 strain (AID 165);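 further: 0% = growth equal to vehicle treated cultures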; details: S. cerevisiae cln2 rad14 strain, at 50.0 µM, active compounds read high
In short: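 Growth inhibition, relative to vehicle-treated controls, is the read-out. The test organism is a yeast strain with defined genetic alterations, cln2 rad14.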

[5] = NCI Yeast Anticancer Drug Screen. Data for the bub3 strain (AID 167); details: S. cerevisiae bub3 mutant strain, at 50.0 µM, active compounds read high
In short: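 Whole-cell yeast assay. The mutant strain was incubated with compounds, and growth inhibition was determined by comparison with vehicle-treated cells.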

[6] = NCI Yeast Anticancer Drug Screen. Data for the mlh1 rad18 strain (AID 175); details: S. cerevisiae mlh1 rad18 strain growth inhibition; at 50.0 µM; active compounds read high
In short: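 Cells of a genetically altered yeast strain, deficient in DNA damage repair, were treated with compound. Their growth was then compared with that of vehicle-treated cultures to give inhibition.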

Measured: growth inhibition

CCCCc1ccc(-n2cnc3c(=O)[nH]c(N)nc32)cc1
inactive: [1] 5.15% | [2] 29% | [3] -8.3% | [4] -0.4% | [5] 30.8% | [6] 26.5%

O=C1C(Cl)N(c2ccc(Cl)cc2Cl)C1c1c[nH]c2ccccc12 (stereo not given)
inactive: [1] -14.4% | [2] -13.9% | [3] -16.7% | [4] 3.05% | [5] 2.95% | [6] -20.4%

O=Cc1ccccc1COC(=O)c1cc(C(=O)OCc2ccccc2C=O)c(C(=O)OCc2ccccc2C=O)cc1C(=O)OCc1ccccc1C=O
inactive: [1] 13.9% | [2] 7.15% | [3] -14.2% | [4] -2.8% | [5] -4.9% | [6] 5.25%

COc1ccc2c(c1)CC1(CC2)NCC(=O)NC1=O (stereo not given)
inactive: [1] 7.9% | [2] 15.6% | [3] -11.8% | [4] -2% | [5] 5.8% | [6] 12.4%

CC(=O)OCC1(C)C(O)CCC2(C)C1CCC1CC3CC12CCC3(O)CO (stereo not given)
inactive: [1] 12.2% | [2] -26% | [3] 13.8% | [4] 2.95% | [5] -23.4% | [6] 7.9%

O=C(NC1=C(Cl)C(=O)c2ccccc2C1=O)C(=O)c1c(O)c2ccccc2oc1=O
active: [1] 83.5% | [2] 85.8% | [3] 87.8% | [4] 84.2% | [5] 84.6% | [6] 91.3%

CCCCCCCCCC(=O)N(C)OC
inactive: [1] 6.1% | [2] 4.3% | [3] 7.05% | [4] 1.3% | [5] -4.6% | [6] 18.1%

Cc1cccc(C)c1NC(=O)C(=O)C(C(=O)c1ccccc1-c1ccccc1)C1OC(=O)c2ccccc21 (stereo not given)
inactive: [1] 26.6% | [2] 15.4% | [3] 12.2% | [4] -29.6% | [5] 2.2% | [6] 23.6%

Cc1ncc([N+](=O)[O-])cc1C(=O)O
inactive: [1] 1% | [2] 10% | [3] -0.75% | [4] -7.1% | [5] 5.7% | [6] -1.45%

CC1OC(OCC2OC(Oc3c(-c4ccc(O)cc4)oc4cc(O)cc(O)c4c3=O)C(OC3OC(C)C(O)C(O)C3O)C(O)C2O)C(O)C(O)C1O (stereo not given)
inactive: [1] -13.7% | [2] -21.2% | [3] -2.2% | [4] 2.75% | [5] -2.9% | [6] 5.6%

COc1cccc(-c2nnc(-c3cccc(OC)c3)o2)c1
inactive: [1] 25.4% | [2] -12.1% | [3] 16.6% | [4] 1.95% | [5] 25.5% | [6] 0.2%

Cc1cc(NS(=O)(=O)c2ccc(Nc3c4ccccc4nc4c(C(=O)NCCN(C)C)ccc(Cl)c34)cc2)no1
inactive: [1] -9.25% | [2] 17.1% | [3] -2.4% | [4] 6.1% | [5] -3.25% | [6] 63.5%

COC(=O)[C@@H]1[C@H]2C[C@@H]3c4[nH]c5ccccc5c4CCN3C[C@@H]2CC[C@@H]1O
inactive: [1] 1.5% | [2] -9.55% | [3] 13.9% | [4] 2.15% | [5] 5.45% | [6] 1.25%

CCOC(=O)[C@H]1CSC[C@@H](C(=O)OC)N1
inactive: [1] -13.6% | [2] -4.7% | [3] -10.6% | [4] 4.45% | [5] 5.15% | [6] -4.9%

CC1(C)c2ccccc2C(=O)C12CCC(=O)CC2
inactive: [1] 9.2% | [2] -3.4% | [3] 18.8% | [4] 26.4% | [5] 18.9% | [6] 17.5%

c1ccc(-c2ccc3c(c2)NCCN3)cc1
inactive: [1] -3% | [2] 9.35% | [3] -13.6% | [4] -4.35% | [5] 7.25% | [6] 21.4%

CC1=CCC(C(C)(C)OCCCO)CC1 (stereo not given)
inactive: [1] 15.8% | [2] 14% | [3] -17.6% | [4] 10.7% | [5] 4.4% | [6] 22%

CCC(CCC(C)C1CCC2C3CC=C4CC(OC(=O)Nc5ccccc5)CCC4(C)C3CCC12C)C(C)C (stereo not given)
inactive: [1] -23.4% | [2] -28.1% | [3] -15.9% | [4] -38.5% | [5] -1.5% | [6] -26.4%

O=S(c1ccc(O)cc1)c1ccc(O)cc1
inactive: [1] -24.2% | [2] -4.95% | [3] 0.55% | [4] 1.35% | [5] -1.1% | [6] -2.35%

CCOC(=O)/C(C#N)=C(\C)c1ccc(O)c(OC)c1
inactive: [1] 11.4% | [2] 8.95% | [3] -3.45% | [4] 24.1% | [5] -8.1% | [6] 14.8%

CCC(CCCCCc1ccccc1)(C(=O)O)C(=O)O
inactive: [1] -0.7% | [2] 10.8% | [3] 21.7% | [4] -55% | [5] -5.2% | [6] -2.95%

C=C(C)COc1ccc(/C=C/C(=O)OCC)cc1
inactive: [1] 9.8% | [2] -4% | [3] 4.5% | [4] 1.2% | [5] -6.25% | [6] -12.4%

CO[C@H]1CC2CC1C1C3=C(NC21)C1(O)C[C@H]2CN(CC3)C1C[C@@H]2C(C)CO (stereo not given in full)
inactive: [1] -3.6% | [2] 9.9% | [3] 2.75% | [4] -0.15% | [5] 1.45% | [6] -23.6%

Cc1noc2cccc(OCc3ccccc3)c12
inactive: [1] -32.2% | [2] -40.5% | [3] 5.4% | [4] -0.6% | [5] 17.4% | [6] -9.2%

COc1cccc2c(=O)c3c(oc12)CCC(C)C3 (stereo not given)
inactive: [1] -10.6% | [2] 4.35% | [3] 5.85% | [4] -35.7% | [5] -14.8% | [6] -9.4%

COc1ccc(/C(C)=N/OC(=O)c2sc3ccccc3c2Cl)cc1CN1CCOCC1
inactive: [1] -17.9% | [2] -23.9% | [3] -25.4% | [4] -2.05% | [5] -28.9% | [6] -21.6%

COc1ccc2c(c1)Cc1cc(N=[N+]([O-])c3ccc4c(c3)Cc3cc(OC)ccc3-4)ccc1-2
inactive: [1] 8.65% | [2] 1.35% | [3] -17.9% | [4] -80% | [5] 47.5% | [6] 9.85%

O=C(N/C(=C\c1ccccc1[N+](=O)[O-])c1nc2ccccc2[nH]1)c1ccccc1
inactive: [1] -3.4% | [2] -1.45% | [3] 1.2% | [4] -1.15% | [5] 6.85% | [6] -1.7%

COc1ccc(/C(Nc2ccccc2)=C(\CCl)c2ccccc2)cc1OC
inactive: [1] 6.5% | [2] 7.75% | [3] 34.5% | [4] 5.1% | [5] 44.4% | [6] 9.25%

O/N=C(\C(=N/O)Nc1ccc(-c2ccc(NC(=N/O)/C(=N\O)c3ccccc3)cc2)cc1)c1ccccc1
inactive: [1] 7.35% | [2] -43.4% | [3] -8.5% | [4] 1.45% | [5] -14.4% | [6] 1.1%

CC1=[N+]([O-])C2(CCCC2)N(O)C1(C)C
inactive: [1] -13.8% | [2] -0.7% | [3] 9.7% | [4] 19.5% | [5] -6.25% | [6] 12.8%

CCOC(=O)N1N(C(=O)c2ccccc2)C(=O)CC1(C)C
inactive: [1] -3.15% | [2] 8.2% | [3] 1.5% | [4] -16.1% | [5] -6.8% | [6] -24.2%

Cc1cc(=O)[nH]c(-n2[nH]c(C)c(CCO)c2=O)n1
inactive: [1] -13.3% | [2] -17.2% | [3] 14.8% | [4] 19.9% | [5] -5.9% | [6] 18.4%

CO[C@@H]1C=C[C@@]23c4cc5c(cc4CN(C[C@@H]2O)[C@H]3C1)OCO5
inactive: [1] 3.95% | [2] -26.1% | [3] -11.9% | [4] 14.8% | [5] -16.1% | [6] -59.4%

Nc1nc(-c2ccccc2)nc2[nH]ncc12
inactive: [1] -5.45% | [2] -3.5% | [3] -11.2% | [4] -10.2% | [5] 1.6% | [6] 5.75%

Nc1ncnc2c1ncn2C1OC(C(=O)OCCO)C(O)C1O (stereo not given)
inactive: [1] -16.6% | [2] -19.8% | [3] -12.6% | [4] -12.2% | [5] -11.2% | [6] -22.9%

Cc1cc(N(CCC#N)S(=O)(=O)c2ccccc2)ccc1/C=C1\N=C(c2ccc(Cl)cc2)OC1=O
inactive: [1] -4.5% | [2] 6.9% | [3] 7.8% | [4] -18.6% | [5] -2.7% | [6] 17.4%

CC1=C(C(=O)NC(C)(C)C)CC(C(=O)NC(C)(C)C)C(C)N1 (stereo not given)
inactive: [1] -21.4% | [2] -25.8% | [3] -17.6% | [4] 2.45% | [5] -3.2% | [6] -18.2%

O=C(CBr)c1ccc(S(=O)(=O)c2ccccc2)cc1
inactive: [1] 67.3% | [4] 27.9%
active: [2] 92.7% | [3] 85% | [5] 72.2% | [6] 78.3%

CC(NC(=O)C1CCCN1C(=O)OCc1ccccc1)C(=O)O (stereo not given)
inactive: [1] -7.7% | [2] 31.1% | [3] -10.5% | [4] 2.1% | [5] -13.2% | [6] -19.6%
